Results: PubChem BioAssay (NCI)
Compounds without any hit were thinned out: in the full panel of roughly 79,000, 15% have a hit. A number with no mark means an inactive call. Calls of active or inactive are those of the source. Rule as the data show it: active = growth inhibition above about 70%; inactive = the rest. Where a SMILES comes first, the peptide text is derived from it. [ ]: non-standard residue; d: D form. The star is where a group is joined. Nle = CCCC[CH](N)C(=O)O; Cbz = O=C(OCc1ccccc1)*

Tests used:
[1] = NCI Yeast Anticancer Drug Screen. Data for the rad50 strain (AID 155);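 also: 0% = growth of vehicle-only cultures of the same strain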; details: S. cerevisiae rad50 strain growth inhibition; at 50.0 µM; active compounds read high
Procedure, shortened: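 DNA repair mutant yeast, compound exposure, growth read-out; inhibition is taken relative to vehicle.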

[2] = NCI Yeast Anticancer Drug Screen. Data for the mec2-1 strain (AID 157); details: S. cerevisiae mec2-1 strain, at 50.0 µM, active compounds read high
Procedure, shortened: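 Compounds were applied to mec2-1 yeast cells. Their growth was then compared with that of vehicle-treated cultures to give growth inhibition.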

[3] = NCI Yeast Anticancer Drug Screen. Data for the sgs1 mgt1 strain (AID 161);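 also: 0% = growth of cultures given vehicle only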; details: S. cerevisiae sgs1 mgt1 strain, at 50.0 µM, active compounds read high
Procedure, shortened: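 Yeast cells carrying a defined DNA-repair defect were exposed to test compounds. Growth inhibition was measured relative to vehicle-treated controls.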

[4] = NCI Yeast Anticancer Drug Screen. Data for the cln2 rad14 strain (AID 165);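 also: 0% = growth equal to vehicle treated cultures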; details: S. cerevisiae cln2 rad14 strain, at 50.0 µM, active compounds read high
Procedure, shortened: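 Strain: cln2 rad14 yeast, altered in cell cycle control and DNA damage repair. Read-out: growth inhibition vs vehicle.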

[5] = NCI Yeast Anticancer Drug Screen. Data for the bub3 strain (AID 167); details: S. cerevisiae bub3 mutant strain, at 50.0 µM, active compounds read high
Procedure, shortened: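 In this screen, a yeast mutant lacking normal mitotic checkpoint function is challenged with compound. Relative growth versus vehicle gives the inhibition value.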

[6] = NCI Yeast Anticancer Drug Screen. Data for the mlh1 rad18 strain (AID 175); details: S. cerevisiae mlh1 rad18 strain growth inhibition; at 50.0 µM; active compounds read high
Procedure, shortened: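 A repair-deficient yeast strain is exposed to test compound, and growth is scored relative to vehicle-treated controls.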

Structure (SMILES)	growth inhibition [1]	growth inhibition [2] [%]	growth inhibition [3]	growth inhibition [4]	growth inhibition [5] [%]	growth inhibition [6] [%]
CC(C)c1ccc(C=O)cc1	18.3%	31	-21.5%	-12.2%	-9.15	11.4
Cc1ccc(-c2c3c(n(C4OC(CO)C(O)C(O)C4O)c(=S)c2C#N)CC(C)(C)CC3=O)cc1 (centres undefined)	23.5%	13.7	-4.45%	-8.95%	9.15	11.8
C/C=C(/C)c1ccccc1	-5.1%	1.8	-1.1%	10.4%	4.55	24.6
O=COCCCCCc1ccccc1	-10.6%	-5.05	-2.55%	8.6%	-6.45	-11
O=C(O)c1cc(C2CC2)nc2ccc(Br)cc12	13.6%	1.7	2.2%	6.55%	-5.6	19.8
COc1cc2ccc3c4cc(OC)c(OC(C)C)cc4cnc3c2cc1OC	-48.9%	-15.3	-0.9%	29.6%	-10.5	-4.45
CC1=CCCCC1O (centres undefined)	-7.15%	10.6	-6.7%	4.55%	14.1	-0.6
Cc1ccc(S(=O)(=O)OC2C(C)(C)C(=O)C2(C)C)cc1	7.45%	-2.15	-0.05%	-11.7%	17.6	8.35
CCOc1cc2c(cc1OC)c[n+](C)c1c3cc(OC)c(OC)cc3ccc21	22.5%	10.9	15%	-2.1%	-6.05	14.6
CCCCC(NC(=O)C(Cc1ccccc1)NC(=O)OCc1ccccc1)C(=O)O (stereo not drawn) (Cbz-Phe-[Nle]-OH; configuration not given here)	5.9%	-1.2	-4.3%	-31.8%	-3.2	9.05
O=C1CCCc2ccccc21	-2.35%	-11.3	-29.9%	-30.3%	-14	1
[N-]=[N+]=NCC(O)Cn1cnc2c(NC(=O)c3ccccc3)ncnc21 (centres undefined)	-14.7%	-0.15	0.85%	-16.1%	8.6	7.2
CCOC(=O)C(Cc1ccc(Cl)cc1)(Cc1ccc(Cl)cc1)C(=O)OCC	0.75%	-30.4	-18%	6.15%	-15.8	-10.7
CC12CC(=O)NC(=O)N1CCS2 (centres undefined)	3.7%	5.6	-1.85%	-20.7%	-13.7	-6.15
O=C(O)CC(=O)C(C(=O)O)C(CCc1ccccc1)C(C(=O)O)C(=O)CC(=O)O (centres undefined)	-21.2%	-13.6	-19.7%	10.2%	-2.75	-11.4
CCOC1=C/C(=N\NC(N)=O)CCC1	9.35%	7.2	-1.1%	27.8%	3.95	0.1
Fc1cccc(C2ON=C(c3ccccc3)N2C23CC4CC(CC(C4)C2)C3)c1 (centres undefined)	4.9%	-1.85	6.1%	36.8%	-8.35	33.9
Cc1ccc([N+](=O)[O-])c(N)n1	3.25%	-5.65	-2.45%	2.3%	3.8	1.3
O=C(NC(Cc1ccc(O)cc1)C(=O)O)SCc1ccccc1 (centres undefined)	-25.6%	21	22.9%	-52.5%	22.9	-12
O=C(O)/C=C/C(=O)Nc1ccc(Cl)cc1C(=O)c1ccccc1	24.6%	9.1	33%	0.4%	14.6	20.8

Structure (SMILES)	growth inhibition [1]	growth inhibition [2] [%]	growth inhibition [3]	growth inhibition [4]	growth inhibition [5] [%]	growth inhibition [6] [%]
COc1ccc(-n2c(N)c(C#N)c(C#N)c2-c2ccco2)cc1	6.7%	9	-9.3%	-20.1%	-25.4	-39
CCCCC(CC)CN(CCOC(=O)c1cc2ccccc2oc1=O)CC(CC)CCCC (centres undefined)	20.8%	-4.2	48.8%	55%	20.8	31.8
COc1ccc(Cl)cc1NC(=O)Nc1ccc(F)c([N+](=O)[O-])c1	10%	38	29.2%	-9.8%	33.5	23.8
O=C(c1ccccc1)C(c1ccccc1)S(=O)(=O)N1CCCC1 (centres undefined)	-4.65%	5.65	21.6%	-1.4%	12.7	26.9
CC(NNC(=S)N1CCC(c2ccccc2)CC1)c1ccc2ccccc2n1 (centres undefined)	-48.9%	9.25	29.9%	11.5%	-2	26.9
CCOC(=O)/C(F)=C/c1cccc(C)c1	-5.05%	-23	-17.9%	-4.7%	-5.45	-3.1
O=C(Nc1ccc(Cl)cc1C(=O)O)c1ccc([N+](=O)[O-])cc1	23.1%	18.2	26.7%	38.8%	23.9	53.2
Nc1ccc(C(=O)N/N=C/C=C/c2ccccc2)cc1	0.6%	56.1	16.6%	-5.8%	30.4	8.05
O=C(Nc1ccc2c(c1)OCO2)O/N=C\c1ccccn1	9.15%	26.8	17.7%	57.4%	9.4	42.1
CCCCCCCCCCCCCCCCCC1(c2ccccc2)NC(=O)NC1=O (centres undefined)	9.5%	10.3	30.5%	12.9%	5.8	-13.1
COc1ccc(/C(C)=N/N=C(\C)c2ccc(OC)cc2)cc1	7.45%	-28.1	32.3%	12.3%	17.1	13.6
CNC(=O)OCc1nc(N=[N+]=[N-])n(C)c1COC(=O)NC	-16.9%	-19.1	-3.65%	-31.4%	2.2	-24.4
CCCCCCCCCCCC[N+](C)(C)Cc1cc(=O)c(O)co1	71.7% (active)	43.6	74.1% (active)	78.8% (active)	65	27.2
C[N+]([O-])(Cc1ccccc1)c1ccccc1 (centres undefined)	-3.6%	-16.3	-15.2%	-20.9%	-26.8	1.75
CN(C)CCOC(=S)S	1.85%	-0.4	-9.3%	1.5%	10.3	-1
COc1cc(NC(N)=O)ccc1Nc1c2ccc(N)cc2nc2cc(N)ccc12	69.8%	22.6	9.05%	43%	-14.9	27.6
CCCC1=C(c2ccc(OC)cc2)Cc2cc(OC)ccc21	-14.9%	-16.9	-1.05%	-2.4%	2.1	9
CCCNC(=O)Oc1ccccc1C(N)=O	-3.35%	-20.1	-4.4%	-44%	8	-5.75
COc1cc2c(c(OC)c1OC)-c1ccc(OC)c(=O)cc1C(NC(=O)COc1ccccc1)CC2 (centres undefined)	16.5%	-28.6	15.2%	11.2%	6.95	14.6
